Test results as given in the supplement of paper PMC10646978.
± gives the standard deviation.

What was measured:
Details in all cases: modulator concentration 10 µM
[1] = tested on: RAW-Dual (murine macrophage reporter line); assay: NF-kB reporter (SEAP) activity fold change vs agonist alone; higher = enhanced NF-kB activity
Method in brief: (§1)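 RAW-Dual murine macrophage reporter cells were seeded at 50 000 per well in 384-well plates and pre-incubated 1 hour at 37 °C with compound pin-transferred to 10 μM final. After 1 hour, a PRR agonist was added and cells incubated overnight. Supernatant NF-κB (SEAP, QUANTI-Blue, 620 nm absorbance) and IRF (Lucia luciferase, QUANTI-Luc, luminescence) signals were divided by the mean agonist-only control on the same plate to give fold change. Two replicate plates were averaged, with errors by propagation.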

[2] = tested on: RAW-Dual (murine macrophage reporter line); assay: IRF reporter (Lucia luciferase) activity fold change vs agonist alone; higher = enhanced IRF activity
Method in brief: as §1

[3] = tested on: RAW-Dual (murine macrophage reporter line); assay: viability score (confluency relative to resting cells, overnight) (fraction); higher = more viable, active = viable (0.7 or more)
Method in brief: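 Two confluency masks, generated with IncuCyte software over all imaged wells, were applied to IncuCyte images of RAW-Dual macrophages. The cells, in 384-well plates, had been exposed overnight to 10 μM final compound. The viability score is confluency as a fraction of resting cells, and a compound met the cutoff only with both masks above 70% of resting cells.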

[4] = agonist: CpG ODN 1826 0.5 ug/mL

| Compound | NF-kB reporter [1, 4] | NF-kB reporter ([1]; agonist: LPS 0.1 ug/mL) | NF-kB reporter ([1]; agonist: MPLA […]) | IRF reporter ([2]; agonist: 3'3'-cGAMP 10 ug/mL) | IRF reporter ([2]; agonist: LPS 0.1 ug/mL) | IRF reporter ([2]; agonist: MPLA […]) | viability score [3] |
| --- | --- | --- | --- | --- | --- | --- | --- |
| CC(C)(C)c1cc(C=NO)c(C(C)(C)C)s1 | 0.48 ± 0.028 | 1.03 ± 0.063 | 0.985 ± 0.061 | 0.6 ± 0.02 | 1.13 ± 0.074 | 0.746 ± 0.22 | 0.0422 (inactive) |
| CCOC(=O)c1c(N)sc(C(=O)N2CCCC(C(N)=O)C2)c1C (centres undefined) | 0.442 ± 0.15 | 0.873 ± 0.095 | 0.356 ± 0.17 | 0.982 ± 0.039 | 2.11 ± 0.89 | 1.79 ± 0.39 | 0.932 (active) |
| Cc1ccc(COc2ccc3c(C)c(C)c(=O)oc3c2C)cc1 | 0.785 ± 0.067 | 0.84 ± 0.043 | 1 ± 0.098 | 0.761 ± 0.041 | 1.32 ± 0.1 | 1.53 ± 0.13 | 0.984 (active) |
| O=C(/C=C/c1cccc(S(=O)(=O)Nc2ccccc2)c1)NO | 2.21 ± 0.11 | 1.73 ± 0.14 | 2.67 ± 0.12 | 0.0696 ± 0.0082 | 0.285 ± 0.017 | 0.404 ± 0.12 | 0.0713 (inactive) |
| O=C(CN(CCc1ccccc1)S(=O)(=O)c1ccc(Cl)cc1)NCc1ccccn1 | 0.824 ± 0.065 | 0.95 ± 0.049 | 0.987 ± 0.092 | 0.741 ± 0.035 | 1.45 ± 0.084 | 1.49 ± 0.16 | 1.02 (active) |
| COc1ccc(C=CC(=O)Nc2ccc([N+](=O)[O-])cc2)cc1Br | 1.06 ± 0.17 | 0.991 ± 0.14 | 0.905 ± 0.11 | 0.996 ± 0.044 | 1.28 ± 0.18 | 1.43 ± 0.42 | 1.01 (active) |
| CCCCc1c(C)nc(NN=C(C)c2cccc([N+](=O)[O-])c2)nc1O | 0.954 ± 0.081 | 0.941 ± 0.092 | 1.11 ± 0.1 | 0.912 ± 0.032 | 1.12 ± 0.15 | 1.18 ± 0.19 | 1.01 (active) |
| O=C(O)CCCCC1SCC2NC(=O)NC21 (centres undefined) | 0.935 ± 0.067 | 1.13 ± 0.078 | 0.96 ± 0.078 | 0.953 ± 0.072 | 1.18 ± 0.075 | 1.12 ± 0.25 | 0.997 (active) |
| COc1ccc(CCNC2CC(=O)N(C)C2=O)cc1OC (centres undefined) | 1.08 ± 0.061 | 1.03 ± 0.11 | 0.994 ± 0.046 | 0.944 ± 0.07 | 0.998 ± 0.091 | 0.895 ± 0.15 | 0.997 (active) |
| CCC(=O)Nc1ccc(S(=O)(=O)NCC2CCN(Cc3ccccc3)CC2)c(C)c1 | 0.787 ± 0.038 | 0.961 ± 0.076 | 1.08 ± 0.058 | 1.14 ± 0.053 | 1.37 ± 0.23 | 1.49 ± 0.43 | 0.967 (active) |
| Cc1nnsc1C(=O)Nc1ccccc1C(F)(F)F | 1.1 ± 0.084 | 0.954 ± 0.077 | 1 ± 0.048 | 0.969 ± 0.039 | 0.993 ± 0.11 | 0.929 ± 0.15 | 1 (active) |
| C=CC(=O)N1CCC(Oc2cc3c(Nc4ccc(Cl)c(Cl)c4F)ncnc3cc2OC)CC1 | 0.879 ± 0.037 | 0.909 ± 0.095 | 1.05 ± 0.061 | 1.08 ± 0.064 | 1.36 ± 0.3 | 1.49 ± 0.48 | 0.97 (active) |
| Cc1nc(Nc2ncc(C(=O)Nc3c(C)cccc3Cl)s2)cc(N2CCN(CCO)CC2)n1.Cl | 0.802 ± 0.035 | 1.01 ± 0.12 | 1.06 ± 0.067 | 0.976 ± 0.048 | 1.22 ± 0.28 | 1.34 ± 0.45 | 1 (active) |
| Cn1c(=O)c2c(ncn2CC(O)CO)n(C)c1=O (centres undefined) | 1.02 ± 0.2 | 1.2 ± 0.35 | 1.08 ± 0.18 | 0.887 ± 0.066 | 1.32 ± 0.21 | 1.29 ± 0.23 | 0.996 (active) |
| CC(Cc1ccc(O)c(O)c1)(NN)C(=O)O (centres undefined) | 0.957 ± 0.083 | 0.979 ± 0.076 | 0.877 ± 0.083 | 0.952 ± 0.03 | 1.24 ± 0.15 | 1.38 ± 0.18 | 1 (active) |
| CC(C)(C)C1CCc2c(sc(NC(=O)c3ccc(F)cc3)c2C(N)=O)C1 (centres undefined) | 0.981 ± 0.16 | 0.999 ± 0.12 | 1 ± 0.13 | 0.914 ± 0.041 | 1.24 ± 0.3 | 1.24 ± 0.21 | 0.56 (inactive) |
| O=C1CCC(N2C(=O)c3ccccc3C2=O)C(=O)N1 (centres undefined) | 1.13 ± 0.088 | 1.03 ± 0.16 | 1.04 ± 0.12 | 1.11 ± 0.25 | 0.897 ± 0.054 | 0.863 ± 0.067 | 0.999 (active) |
| CN(C)CCC=C1c2ccccc2Sc2ccc(Cl)cc21.Cl | 0.333 ± 0.095 | 0.862 ± 0.052 | 1.12 ± 0.13 | 0.412 ± 0.046 | 1.39 ± 0.18 | 1.69 ± 0.16 | 0.547 (inactive) |
| CCC(=O)Nc1ccc(S(=O)(=O)N2CCSC(c3ccccc3C)CC2)c(C)c1 (centres undefined) | 0.688 ± 0.045 | 0.88 ± 0.11 | 0.937 ± 0.087 | 0.412 ± 0.018 | 0.996 ± 0.085 | 0.988 ± 0.17 | 0.994 (active) |

| Compound | NF-kB reporter [1, 4] | NF-kB reporter ([1]; agonist: LPS 0.1 ug/mL) | NF-kB reporter ([1]; agonist: MPLA […]) | IRF reporter ([2]; agonist: 3'3'-cGAMP 10 ug/mL) | IRF reporter ([2]; agonist: LPS 0.1 ug/mL) | IRF reporter ([2]; agonist: MPLA […]) | viability score [3] |
| --- | --- | --- | --- | --- | --- | --- | --- |
| CS(=O)(=O)N(CC(=O)NCCSCc1cccc(Cl)c1)c1cccc(Cl)c1 | 0.978 ± 0.16 | 0.986 ± 0.079 | 1.1 ± 0.15 | 1.02 ± 0.033 | 1.08 ± 0.11 | 1.24 ± 0.42 | 1 (active) |
| COc1ccc(OC)c(S(=O)(=O)NCC2CC(=O)N(c3ccc(Cl)cc3)C2)c1 (centres undefined) | 0.857 ± 0.039 | 0.968 ± 0.12 | 0.911 ± 0.052 | 0.762 ± 0.035 | 1.27 ± 0.23 | 1.21 ± 0.35 | 1.01 (active) |
| Cc1cccc(Oc2ccc(NC(=O)c3ccco3)cc2)c1 | 0.777 ± 0.18 | 0.981 ± 0.081 | 1 ± 0.095 | 0.516 ± 0.037 | 1.07 ± 0.24 | 1.27 ± 0.14 | 0.97 (active) |
| CC1=C(C(=O)Nc2ccc(C)cn2)C(c2ccccc2Cl)C2=C(CCCC2=O)N1 (centres undefined) | 1.01 ± 0.12 | 0.983 ± 0.062 | 0.847 ± 0.053 | 1.02 ± 0.034 | 1.43 ± 0.12 | 1.1 ± 0.08 | 1.01 (active) |
| Cl.O[C@@H](c1cc(C(F)(F)F)nc2c(C(F)(F)F)cccc12)[C@H]1CCCCN1 | 0.671 ± 0.091 | 0.59 ± 0.044 | 1.05 ± 0.071 | 0.504 ± 0.066 | 1.04 ± 0.096 | 2.25 ± 0.17 | 0.137 (inactive) |
| CCN(CC)c1ccc2cc(-c3nnc(NCc4ccccc4)s3)c(=O)oc2c1 | 1.12 ± 0.15 | 1.14 ± 0.072 | 0.912 ± 0.07 | 0.598 ± 0.026 | 1.47 ± 0.25 | 1.28 ± 0.22 | 0.997 (active) |
| COc1ccc(N(CC(=O)N2CCc3ccccc3C2)S(C)(=O)=O)cc1Cl | 1.18 ± 0.12 | 1.05 ± 0.077 | 0.987 ± 0.059 | 1.06 ± 0.033 | 1.52 ± 0.12 | 1.11 ± 0.13 | 1.01 (active) |
| CN1CC[C@H](c2c(O)cc(O)c3c(=O)cc(-c4ccccc4Cl)oc23)[C@H](O)C1 | 0.118 ± 0.009 | 0.0512 ± 0.004 | 0.104 ± 0.01 | 0.0122 ± 0.0028 | 0.0166 ± 0.001 | 0.0196 ± 0.0027 | 0.0463 (inactive) |
| C=CCn1c(S)nnc1-c1cc(OC)c(OC)c(OC)c1 | 0.986 ± 0.076 | 1.05 ± 0.084 | 0.988 ± 0.11 | 0.97 ± 0.041 | 1.14 ± 0.18 | 1.08 ± 0.12 | 1.03 (active) |
| COc1ccc(CN2CCN(c3cc(C)nc4c5c(C)cc(C)nc5nn34)CC2)cc1F | 1.02 ± 0.08 | 0.961 ± 0.071 | 1.06 ± 0.13 | 1.17 ± 0.037 | 1.34 ± 0.18 | 1.42 ± 0.2 | 0.995 (active) |
| CN(C)c1cncc(OC2CCN(S(C)(=O)=O)C2)n1 (centres undefined) | 1.02 ± 0.12 | 1.12 ± 0.1 | 0.911 ± 0.04 | 0.836 ± 0.045 | 0.951 ± 0.064 | 0.923 ± 0.07 | 1.01 (active) |
| O=C(CCCCCN1C(=O)c2cccc3cccc(c23)C1=O)NO | 1.71 ± 0.32 | 1.43 ± 0.12 | 4.2 ± 0.32 | 0.062 ± 0.0017 | 0.581 ± 0.061 | 0.632 ± 0.12 | 0.536 (inactive) |
| CC1=C(C(=O)OCC2CCCO2)C(c2ccc([N+](=O)[O-])cc2)C2=C(CC(C)(C)CC2=O)N1 (centres undefined) | 1.16 ± 0.19 | 0.887 ± 0.08 | 0.848 ± 0.078 | 0.553 ± 0.02 | 1.04 ± 0.23 | 0.984 ± 0.11 | 0.995 (active) |
| O=C(O)CCCNC(=O)c1cccc([N+](=O)[O-])c1 | 1.06 ± 0.14 | 1.11 ± 0.082 | 0.983 ± 0.036 | 0.986 ± 0.14 | 1.11 ± 0.11 | 1.05 ± 0.19 | 1 (active) |
| Cc1ccccc1C(=O)N(Cc1cccnc1)c1nc2c(F)cccc2s1 | 0.288 ± 0.019 | 0.749 ± 0.063 | 0.645 ± 0.038 | 1.34 ± 0.06 | 1.06 ± 0.11 | 0.952 ± 0.093 | 0.984 (active) |
| COc1ccc(CCNc2nnc(Cc3ccc(Cl)cc3)c(=O)[nH]2)cc1OC | 0.928 ± 0.068 | 1.1 ± 0.089 | 0.877 ± 0.11 | 0.977 ± 0.05 | 1.07 ± 0.065 | 1.04 ± 0.08 | 1.02 (active) |
| CCOC(=O)C(CCc1ccccc1)NC(C)C(=O)N1C(C(=O)O)CC2CCCCC21 (centres undefined) | 0.994 ± 0.11 | 0.925 ± 0.068 | 1.08 ± 0.1 | 0.953 ± 0.045 | 1.24 ± 0.2 | 1.27 ± 0.29 | 1.05 (active) |
| O=C(Nc1nc2ccc(Cl)cc2s1)c1ccc(Br)s1 | 0.998 ± 0.062 | 0.927 ± 0.072 | 0.924 ± 0.025 | 0.975 ± 0.043 | 1.06 ± 0.054 | 1.09 ± 0.11 | 0.999 (active) |
